The values below come from PubChem BioAssay (NCI).

Values joined by “and” are separate entries in the source; they are usually repeats but may differ in a detail not shown here. Identical values can stand only once. Compounds without any hit were thinned out: in the full panel of roughly 83,000, 20% have a hit.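 Single-concentration screen, 48 h exposure, 96-well plates. Endpoint: percent growth. Below 10 = active.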 Unmarked numbers belong to inactive results. Active and inactive are the calls of the source.

The test system of the assay is MDA-MB-468 breast. Briefly: NCI-60 one-dose screen, 48 h (100 = growth as untreated, 0 = no growth, -100 = all killed). The settings on record: 10 µM unless noted.
As for `Nc1c(C(=O)Nc2cccc(C(F)(F)F)c2)sc2nc3c(cc12)CCCCCC3`, the growth was -24.9% (active).
In the case of `COc1ccc(-n2c(/C=C3\C(=O)Nc4ccccc43)ccc2CO)cc1`, the growth is 96.4%.
With `CC(=O)c1ccc2c(c1)CCN2`, the growth is 104%.
Consider `NC/C(=C/F)COc1ccc2nc(NCc3cccnc3)oc2c1`, for which the growth was 107%.
For `CCc1ccccc1NC(=O)c1sc2nc3c(cc2c1N)C(=O)CCC3` the value was 43.3%.
Turning to `Cc1cc2nc(C(Cl)Cl)nc(-c3ccco3)n2n1`, the growth was -34% (active).
As for `CC(C)(C)OC(=O)N1C/C(=C\c2ccoc2)C(=O)/C(=C/c2ccoc2)C1`, the growth is 97.3%.
Under `O=C1NC(=S)NC(=O)C1=Cc1cccc(C=C2C(=O)NC(=S)NC2=O)c1` stands 103%; under `COc1ccc2nc(Cl)cc(C)c2c1`, 94.1% and 91.3%; under `CC1CCN(CCCCCOc2ccc3oc4cc(Cl)ccc4c(=O)c3c2)CC1`, 57.7%.
Under `Oc1[nH]c2ccccc2c1/C=c1/cc2c(c(-c3ccc(C(F)(F)F)cc3)n1)=Nc1ccccc1-2` stands 21.6%.
Under `OC(COCc1ccccc1)COCc1ccccc1` stands 108%; under `CCN1CCN(C(=O)[C@]23CCC(C)(C)C[C@@H]2C2=CC[C@@H]4[C@@]5(C)C/C(=C/c6ccncc6)C(=O)C(C)(C)[C@@H]5CC[C@@]4(C)[C@]2(C)CC3)CC1`, -49.8% (active).
`N#CC1=C(/N=C/c2ccccc2)Oc2c(ccc3ccccc23)C1c1ccc([N+](=O)[O-])cc1` (stereo unspecified): the growth was 102%.
With `O=S(=O)(NCCCNc1nccc(-c2[nH]c(-c3ccccc3)nc2-c2ccc(F)c(O)c2)n1)c1ccccc1`, the growth is 88.3%.
Consider `CC[C@@H](C)[C@H](NC(=O)Cn1cc(CNC(=O)[C@@H](NC(=O)OCc2ccccc2)C(C)C)nn1)C(=O)O`, for which the growth is 98.5%.
For `COc1cc2c(cc1-c1c(C)noc1C)ncc1nc(C3CCC(F)(F)CC3)n([C@H](C)COC(F)F)c12` the value was 33.6%.
Under `COc1ccc(CSc2nc3cc(OC)c(OC)cc3c(=O)n2-c2ccc(OC)cc2OC)cc1` stands 74.3%.
Under `O=C1Nc2cc(OC(F)(F)F)ccc2Oc2ccc(-c3ccnc(N4CC[C@H](O)C4)c3)cc21` stands -28.9% (active); under `CC(=O)c1ccc(NCn2nc(-c3ccc(Cl)cc3)oc2=S)cc1`, 100%.
For `COc1cc(N=C2C(=O)N(Cc3ccccc3)c3ccccc32)cc(OC)c1OC`, the growth was 103%.
For `COc1cc(/C=C2\SC(=O)NC2=O)ccc1OCC(=O)Nc1ccc(C(=O)/C=C/c2cc3ccccc3nc2Cl)cc1` the value was 61.4%; for `NC(=O)c1cccc(-n2ccc3cc(NC(=O)Nc4ccc(Cl)c(C(F)(F)F)c4)ccc32)n1`, 47%.
Under `CCCCCCCCNC(=O)c1ccc(Cn2c(CCCC)nc3c(N)nc4ccccc4c32)cc1` stands -72.6% (active).
Under `CCN=C1C=CC(=C(c2ccc(N)cc2)c2ccc(N(CC)CC)c(C)c2)C=C1` stands -32.9% (active); under `CCOC(=O)c1sc(-c2ccc(OS(=O)(=O)c3cccs3)c(C=O)c2)nc1C`, -15.4% (active); under `COc1ccc(/C=C/C(c2cc(OC)c(OC)c(OC)c2)n2ccnc2)cc1O` (stereo unspecified), 40.6%.
In the case of `O=C(Nc1ccc(F)cc1F)c1cc(I)ccc1O`, the growth is -1.05% (active).
For `Clc1ccc2nc(-c3ccc(-c4ccc(/C=N/NC5=NCCN5)cc4)s3)cn2c1` the value was 96.1%.
Under `Nc1nc(N)c2c(n1)NC(c1cccc(Nc3ccnc4cc(C(F)(F)F)ccc34)c1)CC(c1ccccc1)=N2` (stereo unspecified) stands 18.5%.
Under `c1ccc2cc(C[n+]3ccn(CCCCCCCCCCCCn4cc[n+](Cc5ccc6ccccc6c5)c4)c3)ccc2c1` stands -81.7% (active); under `C#C[C@]1(O)CC[C@H]2[C@@H]3CC=C4c5sc(-c6cccc(F)c6)nc5CC[C@]4(C)[C@H]3CC[C@@]21C`, 71.1%.
As for `COc1cccc(-c2nn(C)c3sc(C(=O)NCCN4CCN(c5ccccc5F)CC4)cc23)c1`, the growth was 45.9%.
Under `Cn1c2c(Cl)c(Cl)ccc2c2cc(N)[nH]c(=O)c21` stands 88.9%; under `C=C1C(=O)O[C@H]2[C@H]1CC/C(COC(=O)NCc1c[nH]c3ccccc13)=C\CC[C@@]1(C)O[C@@H]21`, 48%; under `CNC(=O)c1cc(-c2ccc(NS(=O)(=O)c3ccc(C)cc3)cc2)nc2cccnc12`, 71.1%.
